# Bioassay records (PubChem)
# VHR inh abs – inhibitors of human VHR1 phosphatase (DUSP3); inhibition, % at 13.3 µM; 290,000 compounds, 0.52% hits; recombinant VHR phosphatase, pNPP absorbance; in the data active = inhibition above about 50%
# PrP 5UTR inh – suppresses PrP 5' UTR mRNA reporter expression; cell-based PrP 5' UTR mRNA reporter, plate reader; inhibition, % (no concentration beside the values); 340,000 compounds, 0.35% hits; AID 488862; in the data active = inhibition above about 52%; also: 0 = median of the neutral control wells
# PrPC TRFRET – reduces human prion protein on the cell surface; cell surface PrPC, TR-FRET read-out; AID 720596; P04156; inhibition, % at 13.8 µM; 370,000 compounds, 0.43% hits; in the data active = inhibition above about 24%; also: 0% = median of the test wells and 100% = reference compound wells
# 3CLpro inhibitor – SARS-CoV 3CLpro protease inhibition. inhibition, % at 6 µM. P0C6X7. recombinant SARS-CoV 3CLpro, quenched FRET peptide cleavage. 290,000 compounds, 0.14% hits. AID 1706; in the data active = inhibition above about 12%
# MazEF act – activators of E. coli MazEF toxin-antitoxin RNase; FAM/BHQ RNA-DNA oligo cleavage fluorescence, 5 h; activation, % at 20 µM; P0AE70; 350,000 compounds, 0.32% hits; in the data active = activation above about 50%
# Mtb hypoxia inh – inhibitors of hypoxia-regulated fluorescent reporter in Mycobacterium tuberculosis. M. tuberculosis hypoxia-regulated fluorescent reporter, fluorescence. fluorescence inhibition, % (no concentration beside the values). 300,000 compounds, 0.1% hits. AID 1159583; in the data active = fluorescence inhibition mostly above about 23%, no sharp cut-off; inactive = mostly below about 17%
# PrPC confirm – confirmation of inhibitors of cell surface human prion protein; shares compounds with PrPC TRFRET; cell surface PrPC level, TR-FRET; inhibition, % at 13.8 µM; 1,500 compounds, 65% hits; AID 743200; in the data active = inhibition above about 25%
# LD9 cytotox – kills or reduces viability of LD9 cells in PrPc counter-screen. shares compounds with PrPC TRFRET. LD9 cells cytotoxicity, luminescence viability. inhibition, % at 13.8 µM. 1,500 compounds, 29% hits. AID 743201; in the data active = inhibition above about 9.5%
# * hit, by the source's call; i = inactive; . = not tested or not shown. A selection: hits, their analogues and other compounds. The true share with any hit is near 1.5%.
SMILES,VHR inh abs,PrP 5UTR inh,PrPC TRFRET,3CLpro inhibitor,MazEF act,Mtb hypoxia inh,PrPC confirm,LD9 cytotox
Cc1ccc2c(c1)C(=O)N1C3c4cc(C)ccc4OCC3C(c3ccccc3)[C@]1(C)C(=O)N2 (stereo partly specified),.,.,.,.,.,6,.,.
Fc1cccc(CNCc2ccc3c(c2)OCO3)c1,14,-14,-7,1,8,-4,.,.
COc1cccc(N2CCN(c3ncnc4c3[nH]c3ccccc34)CC2C)c1 (stereo unspecified),35,.,55*,-4,.,.,75*,90*
CCOC(=O)CSc1nc(COc2ccccc2)nc2ccccc12,18,-4,59*,-2,11,7,60*,8
Oc1ccc(CN2CCc3ccccc3C2)c2cccnc12,5,17,27*,-5,4,7,35*,28*
c1ccc2c(c1)CCN(c1ncnc3c1[nH]c1ccccc13)C2,6,-17,20,.,-11,16,.,.
C#CCn1c(=NC(=O)c2ccc(Br)s2)sc2cccc(OC)c21,28,-68,30*,-3,-1,10,81*,3
Cc1ccccc1C(=O)O/N=C(\N)c1cccc([N+](=O)[O-])c1,18,-67,-2,3,-9,.,.,.
N#CC(=NNc1ccc(Cl)c(Cl)c1)C(=O)C1CC1,.,.,.,.,.,9,.,.
Cc1cc2sc(C(=O)O)c(C)c2s1,22,-1,30*,4,-3,.,42*,-6
CCOC(=O)CSc1nc(C(C)(C)C)nc2ccccc12,13,8,32*,1,0,-10,58*,1
CC(NC(=O)c1sc2ccccc2c1Cl)C1CCCO1 (stereo unspecified),5,-56,38*,5,6,4,44*,-4
CCCCc1ccc(-c2ccc(Br)cc2)nc1,4,-95,-1,-3,0,2,.,.
CCOC(=O)CSc1nc(C2CC2)nc2ccccc12,17,-10,25*,-4,-3,11,43*,-3
Cc1ccc(CNC(=O)c2c(-c3ccccc3Cl)noc2C)cc1,13,13,-4,6,7,8,.,.
COCC(=O)NN=Cc1ccc(Sc2nc3ccccc3s2)o1,.,.,.,.,.,8,.,.
C[C@@]12C(=O)Nc3ccc(Cl)cc3C(=O)N1[C@H]1c3cc(Cl)ccc3OC[C@@H]1[C@@H]2c1ccccc1,.,-5,26*,.,-11,.,16,-8
Cn1c(=N)n(CC(=O)c2ccccc2)c2ccccc21,13,.,-2,0,0,11,.,.
OC[C@@H]1CN(Cc2ccc(Cl)cc2)C[C@H](n2cnc3c(Nc4ccccc4)ncnc32)O1,.,.,41*,.,.,.,20,-2
CCOC(=O)N1C2=NC(C(=O)OC)=C(C(=O)OC)C3Nc4ccccc4[C@]23CC1C(=O)OC (stereo partly specified),.,.,.,.,.,0,.,.
O=C(O)CC(NC(=O)c1sc2ccccc2c1Cl)c1ccc(OC2CCCC2)cc1 (stereo unspecified),-13,-24,31*,11,-3,6,28*,-5
CN(C)N=C/C=C1\CC/C(=C\c2ccc(F)c(F)c2)C1=O,.,.,.,.,.,9,.,.
CCc1cc2c(=O)c(-c3ccc4c(c3)OCO4)coc2c(CN(C)C)c1O,.,-4,86*,2,-4,14,95*,-5
CCC(CO)N=C1CC(C)(C)CC(=O)/C1=C(\O)CCCN1C(=O)c2ccccc2C1=O (stereo unspecified),.,.,.,.,.,16,.,.
CCN1/C(=C/C=C/C2=[N+](CC)c3ccccc3C2(C)C)C(C)(C)c2ccccc21,.,.,77*,.,i,.,96*,78*
SMILES,VHR inh abs,PrP 5UTR inh,PrPC TRFRET,3CLpro inhibitor,MazEF act,Mtb hypoxia inh,PrPC confirm,LD9 cytotox
CC(=O)[C@]1(O)Cc2c(O)c3c(c(O)c2[C@@H](O[C@H]2C[C@H](N)[C@H](O)[C@H](C)O2)C1)C(=O)c1ccccc1C3=O,.,.,.,.,i,.,.,.
CC(=NNC(=O)C(O)c1ccccc1)c1ccc(Br)s1 (stereo unspecified),.,.,.,.,.,9,.,.
COc1ccc(C2CC2C(=NO)c2ccccn2)cc1 (stereo unspecified),.,.,.,.,.,7,.,.
CCOc1ccc(CC(=O)NCc2ccc3c(c2)cc(C)n3C)cc1,-7,-21,55*,10,10,8,-2,-9
Cc1ccc2c(c1)C1C(CO2)C(c2ccccc2)[C@]2(C)C(=O)Nc3ccc(Cl)cc3C(=O)N12 (stereo partly specified),.,.,.,.,.,14,.,.
COc1ccc(C(=O)NCC(=O)NN=Cc2cn(C)c3ccccc23)cc1OC,.,.,.,.,.,7,.,.
O=C(NCc1ccco1)c1cccc(NC(=O)c2ccccc2)c1,-1,-23,27*,-8,-13,-1,28*,9
O=C(CCl)N=c1sccn1Cc1cccc2ccccc12,1,-10,-2,11,9,17,.,.
Cc1ccc(S(=O)(=O)N(C)Cc2ccc(C(=O)NN=C3CC(=O)CC(C)(C)C3)cc2)cc1,.,.,.,.,.,13,.,.
CCC(=O)N1CCN(c2ccc(-n3c(=O)ccc4cnc5ccc(-c6cnc7ccccc7c6)cc5c43)cc2C(F)(F)F)CC1,.,.,37*,.,.,.,39*,33*
CC(C)(C)c1nc(SCC(=O)NNC(=O)c2ccccc2)c2ccccc2n1,17,-1,45*,5,5,-17,67*,-11
CNc1ccc(C=C2C=Cc3ccccc32)cc1,.,-62,12,.,9,2,.,.
N#Cc1c(-c2ccco2)nc(SCc2ccc(F)cc2)[nH]c1=O,6,-2,95*,-3,6,7,121*,-7
COc1ccc(-c2nc3ccc(Br)cn3c2Cc2cccc(Cl)c2)cc1OC,.,.,27*,.,.,.,61*,0
COC(=O)Nc1ccc(S(=O)(=O)N2c3ccccc3CCC2C)cc1 (stereo unspecified),17,-40,28*,4,-9,-4,8,4
O=C(NC=NOCc1ccc(Cl)cc1Cl)NOCc1c(Cl)cccc1Cl,.,.,.,.,.,15,.,.
CC(C)(C)n1c(O)c(C=Nc2ccc3c(c2)CCC3)c(=O)[nH]c1=O,-18,-5,29*,5,7,.,3,-4
Nc1nonc1-n1nnc(C(=O)NN=Cc2ccc(OCc3ccccc3)cc2)c1CN1CCCCC1,.,.,.,.,.,-6,.,.
O=c1[nH]nc(NN=Cc2ccccc2OC(F)F)c(=O)[nH]1,.,.,.,.,.,-5,.,.
